The campaign covered roughly 5,500 compounds. About 2,000 (36%) were called active. Roughly 18% stayed inconclusive and do not appear here. No stated cut-off is given here; in the data, active means normalized growth mostly below about 0.91 (no sharp cut-off); inconclusive means no clear call, values can overlap the other calls; inactive means mostly above about 0.92. The list shows a part of the results.
Assay: chemical genetic growth profiling, strain panel (AID 1159580);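 further: tested at 20 µM; growth read once vehicle control cultures reached saturation at 30 °C; 1 = growth at the plate median or of vehicle wells; lower values mean less growth of the strain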
Settings: S. cerevisiae deletion strains, growth OD

Measured: normalized growth

Clc1ccccc1-c1csc(-c2cccnc2)n1
active: locus YDL101C, strain DUN1, active compounds read low 0.913 | locus YDR054C, strain cdc34, active compounds read low 0.848 | locus YDR477W, strain SNF1, active compounds read low 0.649 | locus YER133W, strain GLC7, active compounds read low 0.565 | locus YGR040W, strain KSS1, active compounds read low 0.647 | locus YHR030C, strain SLT2, active compounds read low 0.591 | locus YJL095W, strain BCK1, active compounds read low 0.247 | locus YKL193C, strain SDS22, active compounds read low 0.88 | locus YKL203C, strain TOR2, active compounds read low 0.572 | locus YLR113W, strain HOG1, active compounds read low 0.694 | locus YMR277W, strain FCP1, active compounds read low 0.869 | locus YNL207W, strain RIO2, active compounds read low 0.86 | locus YOR119C, strain RIO1, active compounds read low 0.609 | locus YOR329C, strain SCD5, active compounds read low 0.902 | locus YPL031C, strain PHO85, active compounds read low 0.566 | locus YPL153C, strain RAD53, active compounds read low 0.563 | locus YPL204W, strain HRR25, active compounds read low 0.553 | locus YPL256C, strain CLN2, active compounds read low 0.774 | strain TSCII, active compounds read low 0.874
inactive: locus YAR019C, strain CDC15, active compounds read low 0.893 | locus YBL105C, strain PKC1, active compounds read low 0.934 | locus YBR135W, strain CKS1, active compounds read low 0.924 | locus YBR136W, strain MEC1, active compounds read low 0.929 | locus YBR160W, strain CDC28, active compounds read low 0.923 | locus YDL017W, strain CDC7, active compounds read low 0.928 | locus YDL028C, strain MPS1, active compounds read low 0.923 | locus YDL108W, strain KIN28, active compounds read low 0.924 | locus YDL132W, strain cdc53, active compounds read low 0.932 | locus YDL214C, strain PRR2, active compounds read low 0.822 | locus YDR052C, strain DBF4, active compounds read low 0.917 | locus YDR226W, strain ADK1, active compounds read low 0.931 | locus YER123W, strain YCK3, active compounds read low 0.673 | locus YFL009W, strain cdc4, active compounds read low 0.932 | locus YFL029C, strain CAK1, active compounds read low 0.889 | locus YFR003C, strain YPI1, active compounds read low 0.93 | locus YFR019W, strain FAB1, active compounds read low 0.783 | locus YFR028C, strain CDC14, active compounds read low 0.939 | locus YGR052W, strain FMP48, active compounds read low 0.769 | locus YGR092W, strain DBF2, active compounds read low 0.541 | locus YHR079C, strain IRE1, active compounds read low 0.636 | locus YHR082C, strain KSP1, active compounds read low 0.894 | locus YHR205W, strain SCH9, active compounds read low 0.758 | locus YIL147C, strain SLN1, active compounds read low 0.922 | locus YJL128C, strain PBS2, active compounds read low 0.926 | locus YJL157C, strain FAR1, active compounds read low 0.773 | locus YJR016C, strain ILV3, active compounds read low 0.902 | locus YJR066W, strain TOR1 (second series), active compounds read low 0.686 | locus YJR066W, strain TOR1, active compounds read low 0.67 | locus YKL048C, strain ELM1, active compounds read low 0.968 | locus YKL067W, strain YNK1, active compounds read low 0.866 | locus YKL101W, strain HSL1, active compounds read low 0.9 | locus YLR133W, strain CKI1, active compounds read low 0.842 | locus YLR403W, strain SFP1, active compounds read low 0.662 | locus YML070W, strain DAK1, active compounds read low 0.787 | locus YMR001C, strain CDC5, active compounds read low 0.913 | locus YMR205C, strain PFK2 (second series), active compounds read low 0.864 | locus YNL006W, strain LST8, active compounds read low 0.913 | locus YNL020C, strain ARK1, active compounds read low 0.838 | locus YNL161W, strain CBK1, active compounds read low 0.919 | locus YNL183C, strain NPR1, active compounds read low 0.829 | locus YNL222W, strain SSU72, active compounds read low 0.916 | locus YNL307C, strain MCK1 (second series), active compounds read low 0.82 | locus YOL078W, strain AVO1, active compounds read low 0.89 | locus YOL136C, strain PFK27, active compounds read low 0.819 | locus YOR061W, strain CKA2, active compounds read low 0.896 | locus YOR231W, strain MKK1, active compounds read low 0.756 | locus YPL209C, strain IPL1, active compounds read low 0.909 | locus YPR025C, strain CCL1, active compounds read low 0.915 | locus YPR106W, strain ISR1, active compounds read low 0.932 | locus YPR111W, strain DBF20, active compounds read low 0.938 | strain NNK1, active compounds read low 0.932
